Assays:
Test in all cases: PBM binding z-score (relative to random genomic background probes); higher = stronger binding; sequences stand for … in GC…GCGATTGACAGCGTAGAATGAAGG
[1] = system: RARb homodimer (NR concentration 270 nM)
In short: (§1)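 Probes were double-stranded and carried 34-nt variable regions with direct-repeat seeds, single-nucleotide variants, half-site ablations and random human genomic background sequences, printed on custom Agilent 4×180K protein-binding microarrays. Arrays were incubated 1 h with ligand-free nuclear receptor dimers in PBS pH 7.4, 2% milk, 0.02% Triton X-100, 1 mM DTT, 0.2 mg/mL BSA and 0.4 mg/ml salmon testes DNA. Antibodies against each partner (one per run) detected binding, and scanned fluorescence was regression-normalized. Binding z-scores use the random background probes as reference.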

[2] = system: RARg:RXRa (NR concentration 270 nM, RXRa partner concentration 90 nM)
In short: as §1

[3] = system: RARg homodimer (NR concentration 270 nM)
In short: as §1

[4] = system: RXRa DBDmut IVT, anti-RXR (DBD mutation: RXRa K156A/R161A, NR concentration 90 nM)
In short: as §1

[5] = system: RXRa homodimer (NR concentration 180 nM)
In short: as §1

[6] = system: THRa:RXRa (NR concentration 90 nM, RXRa partner concentration 90 nM)
In short: as §1

[7] = system: THRa homodimer (NR concentration 90 nM)
In short: as §1

[8] = system: VDR homodimer (NR concentration 270 nM)
In short: as §1

Sequence	PBM binding z-score [1]	PBM binding z-score [2]	PBM binding z-score [3]	PBM binding z-score [4]	PBM binding z-score [5]	PBM binding z-score [6]	PBM binding z-score [7]	PBM binding z-score [8]
CGAACTAGGCCACCAGGACAGTGAAGAGGTTGGA	0.689	0.238	0.672	-0.131	-0.0253	0.954	0.3	-0.183
ATCGAATGGTCGAAGGTGAGTATACCCACCCGAA	0.0928	0.392	0.497	-0.884	0.585	0.0175	-0.459	-0.194
ATATGTAGGTTACATCCGAGTCATTCAGGCTATG	0.405	0.915	1.04	0.858	1.04	0.785	0.511	0.236
CGTCCAAGGTCAACAGGTCAGTGAAAGCGACGTG	5.3	7.26	7.37	3.65	6.49	4.23	2.98	2.51
CCGAGTAGTTTACGAGGGGGCATTCAGTGCGAAT	1.7	1.92	1.48	2.08	1.37	2.54	0.595	3.37
ATACGTAGGTTATCGGGTCATTCAGTTTGCGCAT	2.77	3.41	2.36	1.77	3.41	3.18	2.93	3.86
TTGAGTAGGTTACGGGGGCATTCAGGGATGAAGA	2.59	3.71	3.05	2.36	3.3	3.83	2.02	4.22
CGAACTAGGTCAAAGGACAATGAAAGGCGACGTA	3.04	4.01	4.77	1.13	3.35	2.67	0.783	0.585
TCATATAGGTAATCAGGTGAAAGTCCGTAAGTTA	0.773	0.361	0.3	1.52	0.885	1.82	1.51	0.521
CTCGAAAGGTCGGTTGAGGTCAGTATACGGATAA	4.41	4.95	4.93	1.63	4.02	5.26	3.23	3.44
TCGAGTAGGTTACGGGGGTATTCAGGGATGAAGA	1.58	2.08	1.62	1.44	2.06	2.99	1.08	1.21
CCGCGTAGGTTACGAGGGGGCATTCAGTGCGAAT	2.04	3.34	2.15	1.51	2.28	3.95	0.24	2.58
CCGAGTAGGTTACGAGGGGGCACTCAGTGCGAAT	2.29	3.19	2.39	0.868	2.17	3.74	0.205	2.68
CGAAGTAGGTCACCAGGACAGTGAAGAGGTTGGA	3.32	4.39	5.16	1.03	3.57	2.85	1.2	0.581
CCTAGTTGGTCAGGAGGTCACATACCGGATATGA	4.17	4.57	3.85	0.947	3.92	3.32	2.13	2.4
CTATGTAGGTTAAGAGGGTCATTCAGTTTGAAAG	3.03	3.16	2.3	1.33	3.33	2.42	0.33	3.39
TCGAGTAGGTTACGGGCGCATTCAGGGATGAAGA	0.216	0.276	0.202	-0.064	0.599	0.304	-0.327	-0.375
CCTACAGGGCCAAAGGTCATTGATTCCAATGCTC	4.75	6.13	5.66	1.95	7.35	3.46	0.651	2.73
CGAACTAGGTCAAAGGACAGTCAAAGGCGACGTA	3.04	4.11	4.5	1.74	3.05	2.54	0.161	0.43

Sequence	PBM binding z-score [1]	PBM binding z-score [2]	PBM binding z-score [3]	PBM binding z-score [4]	PBM binding z-score [5]	PBM binding z-score [6]	PBM binding z-score [7]	PBM binding z-score [8]
TCGAATAGGTTACGGGGGCATTCAGGGATGAAGA	2.78	4.18	3.02	2.78	3.99	4.29	1.9	3.3
CCGAGTAGGTTACGATGGGGCATTCAGTGCGAAT	0.657	0.828	0.851	0.0778	0.63	1.08	-0.789	0.231
CCGACTTGGGCAAAGGTTACCATACTCAGTACGA	1.87	2.04	1.01	0.535	2.45	1.39	-0.0972	0.0256
CAAACTAGGTCACAGAGGTCAACGTCCGTGCGTA	5.75	7.28	8.09	3.2	7.63	4.9	3.25	5.58
ACTTGGAGGACAAAGGTCAGAGCTACGCCAGTGA	4.32	6.26	5.66	1.71	5.24	3.55	0.496	1.62
ATCGAAAGGTCGTGAGGTGAGTTTACAGAAAGGC	3.38	4.69	4.07	2.26	5.37	3.57	1.5	3.12
ATCGGAAGGTCGAGGTGAGTATAGAGAAAGGGAA	2.14	2.38	2.75	0.14	2.25	2.28	0.964	0.543
TGGAGTAGGTTACGGGGGCATTCAGGGATGAAGA	2.94	3.75	3.39	2.16	2.83	4.11	2.48	3.94
CCGAGTAGGTTCCGAGGGGGCATTCAGTGCGAAT	1.62	1.66	1.02	1.42	1.12	2.38	1.1	3.91
CGAACTAGGTCCAAGGACAGTGAAAGGCGACGTA	0.38	0.00598	0.386	0.946	0.00981	1.39	0.672	-0.041
CCTGCTAGGTCAAGGGTCAGCTAAAGCAGCTCGC	4.91	6.68	6.43	1.48	7.49	3.95	1.24	1.03
CCGAGTAGGTTACGAGGGGGCATCCAGTGCGAAT	2.11	2.95	2.31	0.736	2.02	3.7	0.756	2.87
CCTGCTAGGTCTATGGTCAGCTAAAGCAGCTCGC	0.163	-0.335	-0.344	0.301	-0.345	-0.0563	-0.394	-0.594
CTTAGTTGGTCAGGAGGTCACACACCGGATATGA	4.33	5.21	4.53	1.06	4.99	3.67	2.65	2.74
CCTACTGGGCAAAAAAGGTCATTGATGCCGATAA	4.17	4.03	4.11	0.33	4.81	3.57	0.0156	2.05
CGAACTAGGTCACCAGGATAGTGAAGAGGTTGGA	3.4	4.23	5.43	1.26	3.14	3.3	1.45	0.463
ACTCGGAGGACAAAGGTGAGAGCTACGCCAGTGA	1.79	2.63	1.82	0.453	1.5	1.68	0.221	0.0446
ATACGTAGGTTACATCCGGGTCATTCAGGCTATG	2.79	3.59	2.17	0.372	3.06	3.81	2.5	2.66
TTTCCAAGGTGAAAGGTCGTTGATGCACGCCTTG	2.58	4.16	1.99	0.408	5.33	3.76	1.38	1.38

Sequence	PBM binding z-score [1]	PBM binding z-score [2]	PBM binding z-score [3]	PBM binding z-score [4]	PBM binding z-score [5]	PBM binding z-score [6]	PBM binding z-score [7]	PBM binding z-score [8]
CATACCGGGTCAGCTAGGCCAGAGTAGGGACGGC	2.34	3.47	3.83	-0.0713	3	2.53	0.906	0.395
CCTAGTAGGTTATGGGGCATTCAGGCAACGGTGA	0.8	0.878	0.852	-0.581	0.835	0.719	0.289	0.0809
ATATGTAGGTTAGGGCCATTCAGAAAGTAGGGAA	1.13	0.818	0.94	0.769	0.668	1.47	0.811	0.685
TCGAGTATGTTACGGGGGCATTCAGGGATGAAGA	1.62	2.19	1.29	2.11	1.67	3.98	1.12	3.01
ATATGTAGGTTAGGATCATTCAGAAAGTAGGGAA	0.531	0.593	0.675	0.541	1.01	0.577	0.347	0.616
CGTCCAAGGTCCATGCTAGGTCAGTGAAAGCATT	2.62	1.41	1.22	1.41	0.238	2.73	0.766	1.07
CCGATTAGGTTACGAGGGGGCATTCAGTGCGAAT	2.56	3.12	2.54	1.96	1.52	3.91	1.57	2.8
ATATGTAAGTTAGGGTCATTCAGAAAGTAGGGAA	3.04	4	3.02	2.47	5.33	4.05	2.85	3.96
CGAACTAGGTCACCAGGACAGTGCAGAGGTTGGA	3.73	4.5	5.27	1.53	3.58	3.36	2.27	0.862
GCTGCTAGGTCAGGTTGGTCTGCTAACGGGTACG	2.51	2.46	3.25	0.755	1.04	1.89	0.834	0.554
TCGACTAGGTTACGGGGGCATTCAGGGATGAAGA	2.54	3.66	3.14	2.55	2.88	4.1	1.91	3.72
CCGAGTCGGTTACGAGGGGGCATTCAGTGCGAAT	1.4	1.66	1.41	0.587	0.76	2.35	0.015	3.2
CGTCAAAGTTCAAGGTAATGTAACAGAAAGCAGC	4.04	5.25	6.13	4.23	4.26	2.88	0.964	3.14
TCTCGGAGGACACGAAAGGTGAGAGCTCGACATC	2.24	1.64	1.99	0.659	0.812	2.51	0.549	-0.374
ATATGTAGGGTAGGGTCATTCAGAAAGTAGGGAA	3.53	3.55	2.77	2.93	4.34	4.11	3.7	4.73
TCGAGTAGGATACGGGGGCATTCAGGGATGAAGA	1.19	1.52	0.916	1.24	1.29	3.47	0.629	2.79
CGAACTAGGTCACCAGCACAGTGAAGAGGTTGGA	3.37	4.43	5.44	1.35	3.29	3.1	1.29	0.496
TAGCCTAGGTCATGGGCCTGTATACCACGCGAAC	3.34	4.47	4.67	0.485	3.9	3.23	1.31	0.584
CTATGTAGGTTAAGGGGGTCATGCAGTTTGAAAG	4.24	5.46	4.16	2.12	6.12	4.11	2.49	5

Reference: the supplement of paper PMC6555819
